Each compound was assayed on Human papillomavirus type 1a E7 protein (residues 1-88) (assay: HPV1a E7 small-molecule binders, primary screen, biochemical, small-molecule microarray, residues 1-88, 635 nm (AID 1129)). Conditions: small-molecule microarray binding, fluorescence 635 nm; higher = more signal.
For `[N-]=[N+]=NCc1ccccc1[C@H]1OC(c2ccc(OCCCO)cc2)=N[C@@]1(Cc1ccccc1)C(=O)N1CCOCC1`, the composite z-score was 1.26.
In the case of `C=CCOC(=O)[C@H]1[C@@H]2C(=O)O[C@@H](c3ccccc3)[C@@H](c3ccccc3)N2[C@@H](c2ccc(OCCOC(=O)[C@@H]3C[C@@H]4C(=O)N[C@@H](CC(C)C)C(=O)N4[C@@H]3c3ccc(O)cc3)cc2)[C@]12C(=O)Nc1ccc(I)cc12`, the composite z-score is reported as 0.935.
`COCCOC(=O)N1C(=O)[C@@]2(c3cc(C#CCC(C(=O)OC)C(=O)OC)ccc31)[C@H](C(=O)N1CCc3cc(OC)c(OC)cc3C1)[C@H]1C(=O)O[C@H](c3ccccc3)[C@H](c3ccccc3)N1[C@@H]2c1ccc(O)cc1` showed a composite z-score of 1.21.
In the case of `O=C1c2ccccc2[C@@]2(Cc3ccccc3N(Cc3ccccc3)C2=O)[C@H](c2ccc(CO)cc2)N1Cc1ccccc1`, the composite z-score is reported as -1.58.
Work on `CN(C)CCCC[C@@H]1NC(=O)[C@@H]2C[C@H](C(=O)NCCCCCCNC(=O)CS)[C@H](c3cccc(OCCO)c3)N2C1=O` yielded a composite z-score of 0.0742.
`CCCC[C@H]1OB(O)C[C@H]2C1=C(COC)C[C@H]1C(=O)C=CC(=O)[C@H]12` was tested, and the composite z-score was 0.215.
`C=C(/C(=C/C[C@@H](OC(C)=O)c1ccccc1OCCO)c1cc(C(=O)OC)ccc1OC)C(C)C` showed a composite z-score of 0.136.
In the case of `C=C(CCCC)/C(=C/C[C@H](OC(C)=O)c1cccc(OCCO)c1)c1cc(C(=O)OC)ccc1OC`, the composite z-score is reported as -0.426.
Work on `CN(C)CCCC[C@@H]1NC(=O)[C@@H]2C[C@H](C(=O)NCc3ccc(F)cc3)[C@H](c3ccc(O)cc3)N2C1=O` yielded a composite z-score of 0.0709.
